The list is not random: actives were taken first. Their share in the collection is about 3.5%.
BJeLR lethal = MLPCN primary cell-based screen for lethality selective to Ras in HRASV12 cells; BJeLR (HRASV12) viability, CellTiter-Glo ATP luminescence, 48 h; AID 1554, 2009; hit rate 0.17% among 300,000; inhibition, % (no concentration beside the values); in the data active means inhibition above about 50%; inconclusive means no clear call, values can overlap the other calls
BoNT-A LC inh2 = BoNT/A light chain protease inhibitors, primary screen, biochemical, flow cytometry, MLPCN library; Botulinum neurotoxin type A light chain protease (Clostridium botulinum A str. ATCC 3502); multiplex microsphere protease substrate cleavage; inhibition, % at 10 µM; hit rate 0.17% among 360,000; AID 588499, 2011; further: plate controls were buffer without enzyme for full effect and enzyme alone for no effect
Anthrax LF inh2 = Bacillus anthracis LF protease inhibitors, primary screen, biochemical, multiplex microsphere, MLPCN library; multiplex microsphere protease cleavage assay; inhibition, % at 10 µM; hit rate 0.12% among 360,000; AID 588501, 2011; further: plate controls were buffer without enzyme for full effect and enzyme alone for no effect
BoNT F protease = BoNT/F light chain protease inhibitors, primary screen, biochemical, flow cytometry, MLPCN library; AID 588497, 2011; inhibition, % at 10 µM; Multiplex microsphere protease cleavage assay; hit rate 0.22% among 360,000; in the data active means inhibition above about 35%, passing the limit was not always enough; inconclusive means no clear call, values can overlap the other calls; further: plate controls were buffer without enzyme for full effect and enzyme alone for no effect
Bead autofluor = flagged as autofluorescent in microsphere protease counterscreen. compound autofluorescence counterscreen, microsphere flow cytometry; stronger effect = higher value. fluorescence intensity (test concentration not listed). hit rate 3.1% among 360,000. AID 624483; in the data active means fluorescence intensity above about 16000; inconclusive means no clear call, values can overlap the other calls
* marks the source's active call; other numbers are inactive results; ? = inconclusive; / = not tested or not shown. Unless noted, no stated cut-off is given here; in the data, active means inhibition above about 30%; inconclusive means no clear call, values can overlap the other calls; inactive means below that.

SMILES | BJeLR lethal | BoNT-A LC inh2 | Anthrax LF inh2 | BoNT F protease | Bead autofluor
CCCCC(=O)N(C)c1c(CC)nc2c(OCC(=O)c3ccc(F)cc3)cccn12 | / | -0.4 | -4.3 | 2.9 | 3538
CCCNC(=O)C1(C)CCCN(Cc2cccc(C#N)c2)C1 (stereo not drawn) | / | 0.2 | -14.3 | -3.0 | 3048
CCCCCOC(=O)CCN1C(=O)/C(=C2\SC(=S)N(CCC(=O)OCCCCC)C2=O)SC1=S | -7.2 | 39.8* | 13.9 | 21.1 | 3092
Cc1nn(C)cc1CN(C)C(=O)c1cc2nc(-c3ccco3)cc(C(F)(F)F)n2n1 | 3.3 | 0.0 | 1.2 | -8.5 | 2869
O=C(O)c1c(C(=O)O)c(-c2ccc(Cl)c(Cl)c2)n2c1CSC2 | 0.4 | -5.5 | 8.2 | -13.7 | 3776
CCNC(=O)n1nccc1C(C)Oc1cccc(C(F)(F)F)c1 (stereo not drawn) | 8.9 | 1.6 | -2.0 | 0.2 | 21560*
COc1cc(OC)c(C2C=CC(=O)CC2)c(OC)c1 (stereo not drawn) | / | -1.5 | -2.1 | -0.4 | 4115
O=C(Nc1ccncc1)Nc1cccc(C(F)(F)F)c1 | 6.2 | -1.7 | -2.0 | 0.6 | 4593
O=C(COc1ccc(F)cc1Br)Nc1ccccc1N1CCOCC1 | / | -0.5 | 0.0 | -3.0 | ?
COc1cccc(C2C(C#N)=C(N)Oc3c2oc(CO)cc3=O)c1OC (stereo not drawn) | -1.1 | 0.6 | -1.3 | 2.0 | 22208*
CC(C)C(=O)Nc1ccnc(-c2cccnc2)n1 | 0.0 | 0.5 | -0.1 | 0.8 | 22732*
